PubChem BioAssay (NCI)
About 79,000 compounds went through this panel and 15% of them were active in at least one assay; those are over-represented in the sample as a whole. Calls of active or inactive are those of the source. Rule as the data show it: active = growth inhibition above about 70%; inactive = the rest.

Columns and labels:
[1] = NCI Yeast Anticancer Drug Screen. Data for the rad52 strain (AID 147);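 also: 0% = growth of vehicle-treated control cultures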; conditions: S. cerevisiae rad52 mutant growth inhibition, stronger effect = higher value
Procedure, shortened: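 Yeast strain carrying a DNA damage repair alteration was exposed to test compounds. Growth inhibition was measured relative to vehicle-treated controls.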

[2] = NCI Yeast Anticancer Drug Screen. Data for the wt1 strain (AID 149);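 also: 0% = growth of vehicle-treated wt1 cultures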; conditions: S. cerevisiae wt1 strain (SPY 50644) growth inhibition, stronger effect = higher value
Procedure, shortened: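 Vehicle-normalised growth inhibition; strain wt1; compound exposure.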

[3] = NCI Yeast Anticancer Drug Screen. Data for the rad50EPP+ strain (AID 151);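 also: 0% = growth of vehicle-treated control cultures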; conditions: S. cerevisiae rad50 mutant strain, stronger effect = higher value
Procedure, shortened: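 Yeast strain carrying rad50 alteration (rad50EPP+) exposed to compounds; growth inhibition measured relative to vehicle-treated controls.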

[4] = NCI Yeast Anticancer Drug Screen. Data for the mgt1 strain (AID 153); conditions: S. cerevisiae mgt1 mutant growth inhibition, stronger effect = higher value
Procedure, shortened: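 Yeast mgt1 strain (DNA repair/cell-cycle alteration panel) exposed to compounds; growth inhibition measured relative to vehicle-treated controls.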

[5] = NCI Yeast Anticancer Drug Screen. Data for the mec2-1 strain (AID 157); conditions: S. cerevisiae mec2-1 strain, stronger effect = higher value
Procedure, shortened: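 mec2-1 yeast strain, carrying an alteration in DNA damage repair or cell cycle control, was exposed to compounds; growth inhibition was measured relative to vehicle-treated controls.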

[6] = NCI Yeast Anticancer Drug Screen. Data for the rad14 strain (AID 159);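 also: 0% = growth of vehicle-treated control cultures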; conditions: S. cerevisiae rad14 strain growth inhibition, stronger effect = higher value
Procedure, shortened: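 Vehicle-treated cultures served as the baseline for growth inhibition of a DNA repair-mutant yeast strain exposed to each compound.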

[7] = NCI Yeast Anticancer Drug Screen. Data for the sgs1 mgt1 strain (AID 161);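 also: 0% = growth of cultures given vehicle only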; conditions: S. cerevisiae sgs1 mgt1 strain, stronger effect = higher value
Procedure, shortened: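 Growth of a repair-deficient yeast mutant was monitored after compound treatment and expressed as inhibition relative to vehicle-treated cultures.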

[8] = NCI Yeast Anticancer Drug Screen. Data for the CLN2oe strain (AID 163);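 also: 0% = growth of vehicle-only control cultures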; conditions: S. cerevisiae CLN2oe strain, stronger effect = higher value
Procedure, shortened: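 Yeast cells carrying a defined cell-cycle control alteration were exposed to test compounds. Growth inhibition was scored against vehicle-treated control cultures.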

[9] = NCI Yeast Anticancer Drug Screen. Data for the cln2 rad14 strain (AID 165);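 also: 0% = growth equal to vehicle treated cultures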; conditions: S. cerevisiae cln2 rad14 strain, stronger effect = higher value
Procedure, shortened: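 Yeast carrying cln2 and rad14 alterations (cell cycle control and DNA damage repair) were exposed to compounds. Growth inhibition was measured against vehicle-treated controls.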

[10] = NCI Yeast Anticancer Drug Screen. Data for the bub3 strain (AID 167); conditions: S. cerevisiae bub3 mutant strain, stronger effect = higher value
Procedure, shortened: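 Inhibition values come from growth of compound-treated mutant yeast normalised to vehicle-treated controls.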

[11] = NCI Yeast Anticancer Drug Screen. Data for the wt2 strain (AID 169);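 also: 0% = growth of vehicle-treated yeast cultures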; conditions: S. cerevisiae wt2 strain growth inhibition, stronger effect = higher value
Procedure, shortened: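 Yeast cells were exposed to test compounds, and growth inhibition was measured relative to vehicle-treated controls.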

[12] = NCI Yeast Anticancer Drug Screen. Data for the mlh1 strain (AID 171);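 also: 0% = growth of vehicle-treated control cultures of the same strain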; conditions: S. cerevisiae mlh1 strain growth inhibition, stronger effect = higher value
Procedure, shortened: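 Yeast carrying a defined genetic alteration in DNA damage repair or cell cycle control were exposed to test compounds. Growth inhibition was measured relative to vehicle-treated controls.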

[13] = NCI Yeast Anticancer Drug Screen. Data for the mlh1 rad18 strain (AID 175); conditions: S. cerevisiae mlh1 rad18 strain growth inhibition, stronger effect = higher value
Procedure, shortened: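 Growth inhibition of the yeast strain was measured after compound exposure and expressed relative to vehicle-treated controls. The strain carries defined defects in DNA damage repair.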

[14] = NCI Yeast Anticancer Drug Screen. Data for the rad50 strain (AID 155);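 also: 0% = growth of vehicle-only cultures of the same strain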; conditions: S. cerevisiae rad50 strain growth inhibition, stronger effect = higher value
Procedure, shortened: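 A DNA repair-deficient yeast mutant serves as the test organism; compound-induced growth inhibition is calculated against vehicle-treated cells.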

[15] = NCI Yeast Anticancer Drug Screen. Data for the sgs1 strain (AID 173);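 also: 0% = growth of vehicle-only control cultures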; conditions: S. cerevisiae sgs1 mutant, stronger effect = higher value
Procedure, shortened: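 Yeast mutant strains carrying defined defects in DNA damage repair or cell cycle control were exposed to test compounds. Growth inhibition was scored against vehicle-treated controls.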

[16] = NCI Yeast Anticancer Drug Screen. Data for the rad18 strain (AID 177); conditions: S. cerevisiae rad18 mutant growth inhibition, stronger effect = higher value
Procedure, shortened: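 Yeast carrying a defined DNA damage repair alteration were exposed to compounds. Growth inhibition was expressed relative to vehicle-treated controls.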

[17] = at 5.0 µM (retest, dose inferred, filed as 0.5)
[18] = at 50.0 µM (retest, dose inferred, filed as 5.0)

Measured: growth inhibition

CC[C@@]1(O)C(=O)OCc2c1cc1n(c2=O)Cc2cc3ccccc3nc2-1
inactive: [2]; at 1.2 µM 2% | [2]; at 3.7 µM 39% | [4]; at 1.2 µM 0% | [4]; at 3.7 µM 6% | [5]; at 1.2 µM 47% | [6]; at 1.2 µM 21% | [6]; at 3.7 µM 55% | [7]; [17] 53% | [8]; at 1.2 µM 8% | [8]; at 3.7 µM 55% | [9]; [17] 14% | [9]; at 50.0 µM 58% | [10]; at 1.2 µM -12% | [10]; at 3.7 µM 15% | [10]; [17] -16% | [11]; at 1.2 µM 17% | [11]; at 3.7 µM 57% | [12]; at 1.2 µM -2% | [12]; at 3.7 µM 35% | [13]; [17] 39%
active: [1]; at 1.2 µM 97% | [1]; at 3.7 µM 98% | [1]; at 11.0 µM 98% | [1]; at 33.0 µM 97% | [1]; at 100.0 µM 95% | [2]; at 11.0 µM 90% | [2]; at 33.0 µM 94% | [2]; at 100.0 µM 95% | [3]; at 1.2 µM 89% | [3]; at 3.7 µM 95% | [3]; at 11.0 µM 97% | [3]; at 33.0 µM 97% | [3]; at 100.0 µM 96% | [4]; at 11.0 µM 79% | [4]; at 33.0 µM 91% | [4]; at 100.0 µM 92% | [5]; at 3.7 µM 95% | [5]; [17] 73% | [5]; at 11.0 µM 97% | [5]; at 33.0 µM 98% | [5]; [18] 98% | [5]; at 50.0 µM 88.2% | [5]; at 100.0 µM 97% | [6]; at 11.0 µM 89% | [6]; at 33.0 µM 97% | [6]; at 100.0 µM 96% | [7]; [18] 95% | [7]; at 50.0 µM 81.7% | [8]; at 11.0 µM 89% | [8]; at 33.0 µM 93% | [8]; at 100.0 µM 91% | [9]; [18] 89% | [10]; at 11.0 µM 90% | [10]; at 33.0 µM 95% | [10]; [18] 90% | [10]; at 50.0 µM 78.5% | [10]; at 100.0 µM 96% | [11]; at 11.0 µM 92% | [11]; at 33.0 µM 97% | [11]; at 100.0 µM 96% | [12]; at 11.0 µM 84% | [12]; at 33.0 µM 93% | [12]; at 100.0 µM 93% | [13]; [18] 93% | [13]; at 50.0 µM 81.7%

O=C1OC2C(O1)C1(Cl)C(Cl)=C(Cl)C2(Cl)C1(Cl)Cl (stereo not drawn)
inactive: [1]; at 1.2 µM -3% | [1]; at 3.7 µM -2% | [1]; at 11.0 µM -1% | [1]; at 33.0 µM 0% | [1]; at 100.0 µM 1% | [2]; at 1.2 µM -4% | [2]; at 3.7 µM -3% | [2]; at 11.0 µM -3% | [2]; at 33.0 µM -7% | [2]; at 100.0 µM -7% | [3]; at 1.2 µM -1% | [3]; at 3.7 µM 0% | [3]; at 11.0 µM 0% | [3]; at 33.0 µM -3% | [3]; at 100.0 µM -2% | [4]; at 1.2 µM -4% | [4]; at 3.7 µM -3% | [4]; at 11.0 µM -3% | [4]; at 33.0 µM -6% | [4]; at 100.0 µM -3% | [14]; at 1.2 µM -2% | [14]; at 3.7 µM -3% | [14]; [17] 2% | [14]; at 11.0 µM -2% | [14]; at 33.0 µM -3% | [14]; [18] 41% | [14]; at 100.0 µM -1% | [5]; at 1.2 µM -4% | [5]; at 3.7 µM -4% | [5]; [17] 3% | [5]; at 11.0 µM -3% | [5]; at 33.0 µM -3% | [5]; at 100.0 µM -3% | [7]; [17] 3% | [8]; at 1.2 µM -4% | [8]; at 3.7 µM -5% | [8]; at 11.0 µM -6% | [8]; at 33.0 µM -12% | [8]; at 100.0 µM -7% | [9]; [17] 1% | [9]; [18] 61% | [10]; at 1.2 µM -6% | [10]; at 3.7 µM -4% | [10]; [17] 0% | [10]; at 11.0 µM -9% | [10]; at 33.0 µM -10% | [10]; at 100.0 µM -19% | [11]; at 1.2 µM -13% | [11]; at 3.7 µM -5% | [11]; at 11.0 µM -6% | [11]; at 33.0 µM -7% | [11]; at 100.0 µM -7% | [12]; at 1.2 µM -1% | [12]; at 3.7 µM 0% | [12]; at 11.0 µM 2% | [12]; at 33.0 µM 1% | [12]; at 100.0 µM 2% | [15]; at 1.2 µM -1% | [15]; at 3.7 µM 0% | [15]; at 11.0 µM 0% | [15]; at 33.0 µM 0% | [15]; at 100.0 µM 1% | [13]; [17] 7% | [16]; at 1.2 µM -4% | [16]; at 3.7 µM 0% | [16]; at 11.0 µM -1% | [16]; at 33.0 µM -2% | [16]; at 100.0 µM 2%
active: [14]; at 50.0 µM 85.2% | [5]; [18] 90% | [5]; at 50.0 µM 87.8% | [7]; [18] 74% | [7]; at 50.0 µM 87.2% | [9]; at 50.0 µM 78.5% | [10]; [18] 75% | [10]; at 50.0 µM 98% | [13]; [18] 90% | [13]; at 50.0 µM 74.2%
